Out of some 220,000 compounds screened, about 750 (0.34%) were called active. No stated cut-off is given here; in the data, active means response below about 60% or above about 140%; inactive means in between. Many of the other results were omitted from the sample, so actives are more common in it than they were.

The test deals with Guanine nucleotide-binding protein G(o) subunit alpha (Homo sapiens) (UniProt P09471). The test is described as follows: compounds changing RGS8 association with Galphao – biochemical, multiplexed bead flow cytometry, primary screen (AID 1423).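 Further: Galphao activated as the GDP aluminium fluoride complex binding bead-coupled RGS8.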 The conditions noted are these: at 10 µM, actives lie on both sides.
Guanine nucleotide-binding protein G(o) subunit alpha (Homo sapiens), sequence (P09471 whole entry, looked up): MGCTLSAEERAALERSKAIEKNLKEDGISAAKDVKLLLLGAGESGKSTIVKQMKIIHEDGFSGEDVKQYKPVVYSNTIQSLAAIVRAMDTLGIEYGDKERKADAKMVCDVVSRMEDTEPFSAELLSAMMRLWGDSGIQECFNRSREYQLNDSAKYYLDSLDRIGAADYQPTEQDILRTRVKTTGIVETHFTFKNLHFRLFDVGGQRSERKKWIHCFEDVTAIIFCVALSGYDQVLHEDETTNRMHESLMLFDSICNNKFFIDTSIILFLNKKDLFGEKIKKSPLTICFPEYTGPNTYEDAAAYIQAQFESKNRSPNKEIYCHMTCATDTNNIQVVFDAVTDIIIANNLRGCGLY
Turning to `C[C@H](NC(=O)c1ccccc1Cl)C(=O)OCCOc1cccc(Cl)c1`, the response (percent of control binding) was 105% (inactive). As to `CN1CCN(S(=O)(=O)c2ccc(N3CCN(S(=O)(=O)c4cccs4)CC3)nc2)CC1`, the response (percent of control binding) is 100% (inactive). `COC(=O)Nc1ncc(CN2CCCCC2)s1`: the response (percent of control binding) is 111% (inactive).

In the case of `O=C(CCSc1ccccc1)N1CCN(c2ccccc2F)CC1`, the response (percent of control binding) is 99.9% (inactive). To `S=C1NC(c2ccccc2)=NCN1c1ccc(Br)cc1` belongs 106% (inactive); to `Cc1ccc(C(=O)C(=S)N2CCOCC2)cc1`, 110% (inactive); to `O=C(OCC1O[C@@H](OC(=O)c2cc(O)c(O)c(O)c2)[C@@H](OC(=O)c2cc(O)c(O)c(O)c2)[C@@H](OC(=O)c2cc(O)c(O)c(O)c2)[C@@H]1OC(=O)c1cc(O)c(O)c(O)c1)c1cc(O)c(O)c(O)c1` (stereo not given in full), 46.9% (active).

As for `COC(=O)C1=C(C)NC(=O)/C1=C/c1ccc(CNS(=O)(=O)c2ccc(C)cc2)o1`, the response (percent of control binding) was 91% (inactive). Consider `Cc1cccc(C(=O)NNC(=O)c2cccc([N+](=O)[O-])c2)c1`, for which the response (percent of control binding) was 101% (inactive).

Turning to `O=C(CSc1nnc2n1CCCN2)c1ccccc1`, the response (percent of control binding) was 104% (inactive). Under `O=C(CN1CCCCCC1)N1c2ccccc2Sc2ccc(C(F)(F)F)cc21` stands 107% (inactive). As to `NC(=O)C1(N2CCCCC2)CCN(C(=S)Nc2ccc(Cl)cc2)CC1`, the response (percent of control binding) was 129% (inactive). Take `Oc1ccc(-c2onc3ccc(Cl)cc23)cc1`: the response (percent of control binding) was 144% [activator] (active).

As to `Cc1ccc(Cn2ccc(NC(=O)c3cc(C(C)C)on3)n2)cc1`, the response (percent of control binding) was 55.8% (active). To `CC(=O)NC1C(OCc2ccccc2)OC(COC(C)=O)C(OC(C)=O)C1OC(C)=O` (stereo not given) belongs 105% (inactive); to `CONC(=O)c1cc(OCC(F)(F)F)ccc1OCC(F)(F)F`, 103% (inactive).

In the case of `Cc1ccc(N2C(=O)C3C(c4ccccc4)(C2=O)C3(c2ccccc2)c2ccccc2)cc1` (stereo not given), the response (percent of control binding) was 23.3% (active).

For the compound `COc1ccc(-c2onc(C)c2-c2ccc3c(c2)OCCO3)c(O)c1`, the response (percent of control binding) is 101% (inactive).

For `Cc1ccc(N2C(=O)C3CC3C2=O)cc1` (stereo not given), the response (percent of control binding) was 101% (inactive). `CN(C)S(=O)(=O)c1cccc(NC(=O)COC(=O)/C=C/c2cccs2)c1`: the response (percent of control binding) is 102% (inactive). To `O=C(Cc1c[nH]c2ccccc12)OCCOC(=O)Cc1c[nH]c2ccccc12` belongs 101% (inactive); to `CCN(CC)CCOc1ccc2c(c1)C(=NNC(=O)c1ccccn1)c1cc(OCCN(CC)CC)ccc1-2`, 154% [activator] (active); to `Cn1c(=NC(=O)c2ccco2)sc2cccc(F)c21`, 103% (inactive). `Cc1cccc(C)c1OCC(O)CN1CCCCC1` (stereo not given): the response (percent of control binding) was 99.3% (inactive). To `CCCC(=O)N=c1sc2cccc(F)c2n1C` belongs 37.2% (active); to `CCOC(=O)CCNC(=O)N1CCCC(C(=O)c2ccccc2SC)C1` (stereo not given), 90.6% (inactive).

Regarding `CC(C)(C)C(=O)NNC(=O)c1ccc(Oc2cc(Cl)cc(Cl)c2)o1`, the response (percent of control binding) is 104% (inactive).

For the compound `Cc1nc(Nc2ccc(S(=O)(=O)N3CCCC3)cc2)c2nnn(Cc3ccccc3)c2n1`, the response (percent of control binding) is 101% (inactive). Take `Cc1ccc(NC(=O)/C(=C/c2ccc([N+](=O)[O-])cc2)NC(=O)c2ccccc2)cc1`: the response (percent of control binding) was 106% (inactive).

In the case of `Cc1ccc(C(=O)N/C(=C/c2cccs2)C(=O)NCC2CCCO2)cc1` (stereo not given), the response (percent of control binding) is 103% (inactive). As to `Cc1ccccc1OCC(O)CN1CCN(c2ccccn2)CC1` (stereo not given), the response (percent of control binding) was 99.3% (inactive). Under `O=C(Oc1ccccc1C(=S)N1CCCCC1)c1cc([N+](=O)[O-])cc([N+](=O)[O-])c1` stands 95.2% (inactive).

In the case of `O=C(COC(=O)c1ccc[nH]c1=O)Nc1ccc2c(c1)OC(F)(F)O2`, the response (percent of control binding) was 104% (inactive). Under `O=C(Cc1ccccc1)NCC1OCCc2ccccc21` (stereo not given) stands 100% (inactive); under `CC(C)CCNC(=O)C1CCC(CNc2c(N3CCC(C)CC3)c(=O)c2=O)CC1` (stereo not given), 99.2% (inactive); under `COc1ccc(C2C(C#N)=C(N)N(c3ncn[nH]3)C3=C2C(=O)CCC3)cc1` (stereo not given), 100% (inactive). For `O=C(CCc1ccccc1)Nc1ccc(NC(=O)C2CCCCC2)nc1`, the response (percent of control binding) is 105% (inactive).

Take `Clc1ccc2nc(-c3ccccc3)nc(C(Cl)Cl)c2c1`: the response (percent of control binding) is 94.2% (inactive).

With `CN1CCN(C2=NCCO2)CC1`, the response (percent of control binding) is 100% (inactive). With `Nc1ccc(C(=O)OCC(=O)NC2CCCc3ccccc32)cc1[N+](=O)[O-]` (stereo not given), the response (percent of control binding) was 101% (inactive). For the compound `COc1ccc(NC(=S)N2CCc3cc(OC)c(OC)cc3C2)cc1`, the response (percent of control binding) was 103% (inactive). For `CCn1c(CNS(=O)(=O)c2ccc(Cl)cc2)n[nH]c1=S`, the response (percent of control binding) was 100% (inactive).

For the compound `COc1cc(CCC(=O)OCC(=O)Nc2cccc(S(N)(=O)=O)c2)cc(OC)c1OC`, the response (percent of control binding) was 95.2% (inactive). Turning to `Cc1ccc(S(=O)(=O)CC(=O)Nc2c(C)n(C)n(-c3ccccc3)c2=O)cc1`, the response (percent of control binding) is 97.4% (inactive).

For `CC(=O)Nc1nc(N(C)C)nc(N(C)C)n1`, the response (percent of control binding) is 25.1% (active). For `COc1ccc(OC)c(/C=N/NC(=O)CSc2nnc(C)n2-c2ccccc2)c1`, the response (percent of control binding) is 95.2% (inactive). Under `COc1ccccc1CCNC(=O)CSc1nnc2ccc(-c3cccnc3)nn12` stands 92.2% (inactive). Turning to `CCn1c(CSCc2c(Cl)cccc2Cl)n[nH]c1=S`, the response (percent of control binding) is 55.5% (active). As to `O=C1C2C3C=CC(C4CC34)C2C(=O)N1c1nccs1` (stereo not given), the response (percent of control binding) was 101% (inactive). To `Cc1ccc(S(=O)(=O)N2CCC(C(=O)N[C@@H](C)C(=O)NCc3ccco3)CC2)cc1` belongs 103% (inactive).

The values are drawn from PubChem BioAssay AID1423 (NMMLSC, 2008).
